Laboratory results published in paper PMC5540273 (PLoS ONE, 2017).

Key:
Details in all cases: concentration: 1 μM, replicates: in singlicate; n = 1
[1] = tested on: TRPM6
[2] = tested on: TSSK1B
[3] = tested on: TSSK3
[4] = tested on: TTK
[5] = tested on: TXK
[6] = tested on: TYK2(JH1domain-catalytic)
[7] = tested on: TYK2(JH2domain-pseudokinase)
[8] = tested on: TYRO3
[9] = tested on: ULK1
[10] = tested on: ULK2
[11] = tested on: ULK3
[12] = tested on: T1, VEGFR2
T1 construct: gene KDR

[13] = tested on: T2, VPS34
T2 construct: gene PIK3C3

[14] = tested on: VRK2
[15] = tested on: WEE1
[16] = tested on: WEE2
[17] = tested on: WNK1
[18] = tested on: WNK2
[19] = tested on: WNK3
[20] = tested on: WNK4
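Also: KINOMEscan kinase panel screen.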

Structure (SMILES)	%Inh [1] [%]	%Inh [2] [%]	%Inh [3] [%]	%Inh [4] [%]	%Inh [5] [%]	%Inh [6] [%]	%Inh [7] [%]	%Inh [8] [%]	%Inh [9] [%]	%Inh [10] [%]	%Inh [11] [%]	%Inh [12] [%]	%Inh [13] [%]	%Inh [14] [%]	%Inh [15] [%]	%Inh [16] [%]	%Inh [17] [%]	%Inh [18] [%]	%Inh [19] [%]	%Inh [20] [%]
CCS(=O)c1ccc(-c2coc3ccc(-c4nnc(C)o4)cc23)cc1 (stereo not drawn)	0	0	0	14	0	21	11	0	0	4	0	10	15	2	7	0	0	3	0	11
CCC(=O)c1c(-c2ccccc2)c2cc(Cl)ccc2c(=O)n1Cc1cc(S(C)(=O)=O)n(CC(N)=O)n1	0	0	0	8	0	0	0	0	0	0	8	0	0	0	4	0	0	0	0	0
Cc1nc(N(C)[C@H]2CN(C(=O)CC#N)CC[C@H]2C)c2cc[nH]c2n1	0	0	0	19	8	15	0	18	0	8	0	0	0	0	0	13	0	0	0	0
Nc1nc(-c2ccccc2F)c(-c2ccnc3ccccc23)s1 [GW560459]	32	14	10	20	0	7	32	0	0	0	4	0	0	37	0	0	11	7	35	48
Cl.NS(=O)(=O)c1cccc(Nc2cc(-c3ccc(F)cc3)n[nH]2)c1 [GW824645]	0	0	0	0	0	0	9	0	15	47	12	35	29	18	0	0	35	0	25	13
CCn1c(-c2nonc2N)nc2ccccc21 [SB-693162/GW549034]	0	0	0	29	12	0	25	0	40	31	20	40	2	0	0	0	0	39	0	6
Cl.c1ccc(Cn2cnc3cc(Nc4ncnc5ccccc45)ccc32)cc1 [GW272142]	0	12	10	0	0	13	21	0	7	0	5	0	0	0	4	12	2	21	35	44
CCC(=O)c1c(-c2ccccc2)c2cc(Cl)ccc2c(=O)n1Cc1ccc(C(=O)O)cc1	0	0	0	0	0	0	0	0	0	2	0	0	7	0	0	4	0	0	0	0
CCC(=O)c1c(-c2ccccc2)c2cc(Cl)ccc2c(=O)n1Cc1cc(C(=O)NC2CC2)n(C)n1	0	0	0	15	24	8	1	0	0	6	2	0	20	0	0	0	0	0	0	22
Nc1n[nH]c2nnc(-c3ccccc3)c(-c3ccccc3)c12 [GW554060]	0	13	20	0	12	34	55	10	27	8	16	0	0	18	44	9	3	41	18	14
CCc1ccc(-c2ccc3c(c2)-c2nn(C)cc2S(=O)(=O)N3C)cc1	0	0	0	0	0	0	0	0	0	0	0	0	0	14	21	0	6	0	0	0
COC(=O)c1c(-c2ccccc2)c2cc(C)ccc2c(=O)n1Cc1ccccc1	0	0	0	5	0	0	0	0	0	0	0	0	0	0	0	6	0	0	0	0
COc1cc(OC)cc(-c2cc3cnc(N)nc3nc2NC(=O)NC(C)(C)C)c1	0	9	0	0	19	0	3	100	0	0	0	36	0	0	0	5	0	0	0	0
O=C1NC(=O)C(c2ccccc2)=C1Nc1cccc(O)c1 [SB-390534]	0	0	0	0	14	14	0	0	0	12	26	7	19	0	0	1	0	0	0	9
COc1cc(Nc2nccc(N3CCC(NC(=O)C(C)c4ccc(Cl)cc4)C3)n2)cc(OC)c1OC (stereo not drawn) [GSK1379757]	0	0	19	0	0	38	31	0	0	0	42	0	0	0	30	0	9	0	15	10
